Screening results from PubChem BioAssay.
Sampled rows, rich in hits. Any-hit rate of the full collection: about 7.5%.
Rab9 promoter act: qHTS Assay for Rab9 Promoter Activators | AID 485297, 2010 | Huh7 Rab9 promoter-luciferase reporter, luminescence, 24 h | Potency, µM (highest dose often 9.22 µM), for the others: top-dose activation, negative = inhibition, usual class: activators | hit rate 2.8% among 320,000; also: % of control where 0% means no effect; nearly all actives have a fitted effect of over 60% in size
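Huh7 cells stably carrying a Rab9 promoter-luciferase reporter, 1500 cells per well in OP-MEM I with 10% FBS, treated with compound 24 hours at 37C. Luciferase activity read by luminescence after 10 minutes with Amplite reagent.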
NPC1 promoter act: qHTS Assay for NPC1 Promoter Activators | Huh7 NPC1 promoter luciferase reporter, 24 h | AID 485313, 2010 | hit rate 2.4% among 320,000 | Potency, µM (series often up to 9.22 µM), for inactives: at the top dose activation, usual class: activators; also: % of control where 0% means no effect; nearly all actives have a fitted effect of over 60% in size
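NPC1 promoter–luciferase Huh7 cells; 24 h compound; luminescence.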
ELG1 genotox: qHTS screen for small molecules that induce genotoxicity in human embryonic kidney (HEK293T) cells expressing luciferase-tagged ELG1 | HEK293T ELG1-luciferase reporter, luminescence, 16 h | Potency, µM (top dose mostly 46 µM), inactives show at the top dose activity change, positive = activation, most hits filed as activators | hit rate 1.3% among 330,000; also: % of control where 0% means no effect; nearly all actives have a fitted effect of over 60% in size
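ELG1-luciferase HEK293T cells, 2,000/well; compound pinned in; 16 hr, 37 °C, 5% CO2; ONE-Glo, 30 min RT; luminescence on CCD imager.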
FLuc counter: qHTS profiling assay for firefly luciferase inhibitor/activator using purifed enzyme and Km concentrations of substrates (counterscreen for miR-21 project); Luciferin 4-monooxygenase (Photinus pyralis), P08659; purified FLuc, Km substrates, luminescence inhibition; Potency, µM (highest dose often 57.5 µM), for inactives: top-dose activity change, negative = inhibition, usual class: inhibitors; hit rate 6.9% among 360,000; AID 588342, 2011;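 also: plate controls were vehicle for no effect and reference inhibitor for full effect; nearly all actives have a fitted effect of over 55% in size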
Target sequence (P08659 whole entry, looked up): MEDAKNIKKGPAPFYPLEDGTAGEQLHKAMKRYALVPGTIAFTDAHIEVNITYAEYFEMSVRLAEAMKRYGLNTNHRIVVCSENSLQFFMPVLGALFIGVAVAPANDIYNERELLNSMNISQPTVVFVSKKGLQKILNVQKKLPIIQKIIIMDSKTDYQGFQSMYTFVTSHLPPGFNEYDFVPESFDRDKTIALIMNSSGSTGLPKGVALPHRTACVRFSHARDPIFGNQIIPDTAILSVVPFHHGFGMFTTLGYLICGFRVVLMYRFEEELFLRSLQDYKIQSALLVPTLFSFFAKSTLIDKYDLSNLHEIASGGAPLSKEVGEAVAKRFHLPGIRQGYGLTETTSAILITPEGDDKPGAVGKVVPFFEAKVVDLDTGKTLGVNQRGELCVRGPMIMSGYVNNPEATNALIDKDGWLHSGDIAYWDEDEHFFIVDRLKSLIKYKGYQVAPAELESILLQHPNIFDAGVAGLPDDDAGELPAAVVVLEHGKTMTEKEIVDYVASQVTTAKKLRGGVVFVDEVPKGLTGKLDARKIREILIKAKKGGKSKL
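Purified P. pyralis luciferase, 10 nM final, with Km-level 10 uM D-luciferin and 10 uM ATP in 50 mM Tris acetate pH 7.5, 10 mM Mg acetate, 0.01% Tween-20, 0.05% BSA; 6-point qHTS titration about 60 µM downward; luminescence read.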
Luc counter: Counterscreen for Luciferase (Kinase-Glo TM) Inhibition; Potency, µM (top dose mostly 38.3 µM), for the others: at the highest dose activity change, negative = inhibition, most hits filed as inhibitors; Luciferin 4-monooxygenase (Photuris pensylvanica), Q27757; Kinase-Glo luciferase, ATP luminescence, 8 min; hit rate 0.28% among 200,000; AID 1379, 2008; also: % is scaled to controls: 0 for no effect and ±100 for the full control effect; nearly all actives have a fitted effect of over 60% in size
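Compound is pinned into ATP-containing buffer (10 uM ATP, imidazole pH 7.2, 7 mM MgCl2). Kinase-Glo luciferase reagent is then added. Light output is recorded following an 8-min room-temperature incubation.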
SMN2 splice enh: qHTS Assay for Enhancers of SMN2 Splice Variant Expression | AID 1458, 2008 | HEK293 SMN2-luciferase splicing reporter, luminescence, 30-36 h | hit rate 2.8% among 210,000 | Potency, µM (doses to about 46.1 µM), for inactives: top-dose activity change, positive = activation, most hits filed as activators; also: % of control where 0% means no effect; nearly all actives have a fitted effect of over 55% in size
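qHTS luciferase splicing reporter: luminescence rises when SMN2 exon 7 is included in transfected HEK293 cells. Compound exposure lasted 30-36 h at 37C, with 4.5 mM final sodium butyrate as control, followed by a ONE-Glo read.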
Active calls of the source: *; ? = inconclusive; . = no result shown. Calls follow the shape of the dose curve; as a rule, active = well fitted curve in the direction sought with a large enough effect; inconclusive = small, poorly fitted or top-dose-only effect, or another doubt; inactive = no such curve, though single readings can be large; an effect the other way counts as inactive or inconclusive. Potency is read from the fitted curve at half-maximal effect.

SMILES | Rab9 promoter act | NPC1 promoter act | ELG1 genotox | FLuc counter | Luc counter | SMN2 splice enh
CCOC(=O)C1CCCN(C(=O)CC(C)c2ccccc2)C1 (stereo unspecified) | 2µM* | 2.82µM* | ? | ? | 4.5% | ?
c1ccc(-c2cn3nc(-c4ccccc4)cnc3n2)cc1 | 0.447µM* | 0.631µM* | ? | 0.213µM* | -6.4% | 2µM*
CC1CCc2sc(-c3n[nH]c(=S)o3)cc2C1 (stereo unspecified) | ? | ? | ? | 6.75µM* | 2.8% | 10µM*
COc1ccccc1NC(=O)c1ccccc1NC(=O)c1cccs1 | 0.0% | -2.6% | 1.6% | 19µM* | . | .
CC(/C=C/c1ccc2c(c1)OCO2)=N/NC(=O)C1COc2ccccc2O1 (stereo unspecified) | -6.5% | -3.3% | -2.2% | -9.8% | 1.6% | -15.4%
COC(=O)[C@@]1(Cc2ccc(OC)cc2)[C@H]2c3cc(C(=O)N4CCCC4)n(CCN4CNCC4=O)c3C[C@H]2CN1C(=O)c1ccccc1 | . | . | . | . | -3.8% | -12.1%
CNc1nnc(-c2cc3ccccc3oc2=O)s1 | 1.41µM* | 1.41µM* | 18.4µM* | 4.78µM* | ? | 12.6µM*
Nc1ccc(C(=O)Nc2nc3ccccc3s2)cc1 | 0.398µM* | 0.631µM* | 0.517µM* | 0.379µM* | -5.6% | 1.58µM*
Cc1ccc2c(Cl)c(C(=O)Nc3cc(C)on3)sc2c1 | 2.24µM* | 2.82µM* | 8.2µM* | ? | -2.3% | ?
Clc1ccc(-c2csc(N3CCSCC3)n2)cc1 | 22.8% | 0.7% | ? | 12µM* | 2.6% | 13.6%
COc1ccc(S(=O)(=O)Nc2cccc(-c3ccc(N4CCCCC4)nn3)c2)cc1F | . | . | . | 2.69µM* | . | .
O=C(CSc1n[nH]c(=O)n1C1CC1)NCc1ccccc1 | -0.1% | -0.3% | -0.4% | -2.8% | . | .
CCN(c1ccccc1)c1ccc2cc(S(=O)(=O)N3CCCC3)ccc2n1 | . | . | . | -1.0% | . | .
Cc1c(Cl)cccc1NC(=O)c1cccc(NC(=O)CCC(=O)O)c1 | -3.2% | 0.7% | 1.6% | 1.2% | -0.6% | -8.6%
CC(C)NC(=O)CSc1nnc(-c2ccc(C(C)(C)C)cc2)n1C | -2.3% | -3.1% | 1.1% | ? | -1.8% | 8.1%
O=C(Nc1cccc(Cl)c1)Nc1ccccc1C(=O)NCc1ccco1 | 6.6% | 3.2% | 0.8% | 19µM* | -9.7% | 8.6%
C/C=C/C=C\C(=O)Nc1cccc(C2=NOC3(C2)C[C@@H](C(N)=O)N(C(=O)c2cc([N+](=O)[O-])cc([N+](=O)[O-])c2)C3)c1 (stereo partly specified) | -7.1% | -1.1% | 5.2% | 3.01µM* | . | .
Cc1cc(C)c(S(=O)(=O)N(C)CC(=O)NCCCn2ccnc2)c(C)c1 | -2.2% | -2.4% | -0.2% | 0.6% | . | .
Cc1cnn(C(=S)NCCc2ccccc2)c1 | ? | ? | 14.6µM* | 19µM* | -3.1% | ?
CCn1cc(C(=O)N(C)c2ccc(C(C)C)cc2)c2cc(OC)c(OC)cc2c1=O | . | . | . | -3.6% | . | -1.2%
CCOC(=O)c1sc(NC(=O)c2ccc(CC)s2)nc1C | 23.3% | -2.9% | 2.59µM* | ? | -6.5% | 2µM*
CCCOc1ccc(C2C(=O)N(C3CCCCC3)CC(=O)N2CCc2ccccc2)cc1OC (stereo unspecified) | . | . | . | -0.9% | . | .
COc1ccc(-c2cc(C(=O)N3CCCC3)no2)cc1 | 0.631µM* | 0.398µM* | 2.91µM* | 1.2µM* | . | .
CC(C)C(=O)OCc1cc(=O)n2nc(C3CC3)sc2n1 | . | . | . | 6.7% | . | .
CCc1ccc(NC(=O)CC2C(=O)OCCN2CC)cc1 (stereo unspecified) | . | . | . | -11.9% | . | 6.5%
SMILES | Rab9 promoter act | NPC1 promoter act | ELG1 genotox | FLuc counter | Luc counter | SMN2 splice enh
COc1cccc(C2C(=O)c3ccccc3C2=O)c1 | 5.1% | -7.5% | 2.2% | 26.9µM* | . | .
Cc1ccc(NC(=O)CSc2nc(=O)n(CCN(C)C)c3c2CCCC3)cc1Cl | 0.4% | -3.4% | -5.9% | 1.2% | . | .
O=C(Nc1ccc(NC(=O)C2CC2)cc1)c1ccco1 | 1.78µM* | 3.16µM* | 13µM* | 19µM* | . | .
Cc1nc(-c2ccc(Cl)cc2)sc1CCNC(=O)C(=O)Nc1ccc2c(c1)OCO2 | . | . | . | -6.3% | . | .
Cc1ccc(Cl)cc1NC(=O)C(=O)NCC(c1cccnc1)N1CCc2ccccc21 (stereo unspecified) | . | . | . | -13.5% | . | .
CN(C)/C=C(\C#N)C(=O)N/N=C/c1ccccc1 | 2.24µM* | 22.3% | 13.8% | ? | -1.9% | ?
Cc1cccc(C(=O)N2CCc3cc(CNC(=O)c4cc5ccccc5[nH]4)ccc32)c1 | . | . | . | -19.8% | . | .
COc1ccc(Cl)cc1NC(=O)N1CCC(CN2CCc3ccccc3C2)CC1 | . | . | . | -5.7% | . | .
COc1ccccc1NC(=O)NCC(=O)Nc1ccc(F)c(F)c1 | 0.7% | 0.1% | 10.0% | -2.5% | -2.7% | .
O=C(O)c1cccc(NC(=O)c2ccc3c(c2)C(=O)N(C2CCCCC2)C3=O)c1 | 1µM* | 1.58µM* | ? | 0.19µM* | . | .
CC(C)C[C@@]12C(=O)N(c3cccc(F)c3)C(=O)N1[C@H](c1ccc(Cl)cc1)[C@@H]1C(=O)N(C3CCCCC3)C(=O)[C@@H]12 | -7.8% | -5.7% | -0.1% | 2.6% | . | .
COc1ccccc1NC(=O)NC(=O)c1ccccc1 | ? | 2.51µM* | ? | 1.2µM* | . | .
O=C(Nc1nccs1)c1ccc(COc2ccccc2Br)o1 | ? | 27.0% | ? | 19µM* | 0.8% | -16.2%
COc1ccc(-c2noc(CSc3nnc(-c4ccncc4)n3-c3ccc(C)cc3)n2)cc1OC | . | . | . | -13.7% | . | 6.3%
O=C(NCC1CCCN(C(=O)c2cscn2)C1)c1ccccc1Cl (stereo unspecified) | -0.6% | -0.3% | 7.8% | ? | -1.0% | .
Cc1nc2c(sc3nc4c(cc32)COC(C)(C)C4)c(=O)n1CC(=O)NCc1ccco1 | ? | -6.5% | ? | 8.49µM* | -10.4% | 12.6µM*
Cc1ccc(C(=O)NCc2ccc(F)cc2)cc1NC(=O)c1nsc2ccccc12 | . | . | . | -18.1% | . | .
Cc1cccc(C(C)C)c1NC(=O)Cn1c(=O)oc2cc(S(=O)(=O)N3CCCC3)ccc21 | . | . | . | 1.2% | . | -23.4%
Cc1nc(-c2ccc(Cl)cc2)sc1C1(C)CC(c2cccc(Cl)c2)=NO1 (stereo unspecified) | 2.6% | 17.5% | 15.4% | 23.9µM* | . | .
